# HIF act = HIF pathway transcriptional activation; U2OS HRE-luciferase reporter, luminescence; normalized: DMSO 0%, desferrioxamine 100%; activation, % at 7.5 µM (by protocol); 300,000 tested, 0.32% active; AID 1910;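 active = mean activation of at least 10% of the iron chelator positive control signal, with at least half of replicates also reaching 10%; inconclusive = mean and replicate majority disagree about reaching 10%; inactive = mean and most replicates under 10%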
# Platelet DG rel = platelet dense granule release activity; human platelet-rich plasma, SFLLRN dense granule ATP release, luminescence; inhibition, %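 (compounds screened at 7.5 µM in platelet-rich plasma)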; 300,000 tested, 0.22% active; AID 1663;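 active = mean replicate score, as percent of positive control, at or above 50; inconclusive = mean below 50 but at least one replicate at or above 50; inactive = mean and every replicate below 50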
# NTR1 agonist = NTR1 (human) agonism | P30989 | NTR1-U2OS beta-arrestin-GFP spot imaging, agonist mode | activation, % at 20 µM | 330,000 tested, 0.17% active | AID 493036;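 active = activation at or above 40% of the spot to cytoplasm intensity ratio, with at least 20 cells analyzed; inconclusive = wells under 20 cells, flagged as cytotoxic or low count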;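 note: 0% = DMSO without peptide and 100% = 100 nM NTR1 peptide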
# Target sequence (P30989 whole entry, looked up): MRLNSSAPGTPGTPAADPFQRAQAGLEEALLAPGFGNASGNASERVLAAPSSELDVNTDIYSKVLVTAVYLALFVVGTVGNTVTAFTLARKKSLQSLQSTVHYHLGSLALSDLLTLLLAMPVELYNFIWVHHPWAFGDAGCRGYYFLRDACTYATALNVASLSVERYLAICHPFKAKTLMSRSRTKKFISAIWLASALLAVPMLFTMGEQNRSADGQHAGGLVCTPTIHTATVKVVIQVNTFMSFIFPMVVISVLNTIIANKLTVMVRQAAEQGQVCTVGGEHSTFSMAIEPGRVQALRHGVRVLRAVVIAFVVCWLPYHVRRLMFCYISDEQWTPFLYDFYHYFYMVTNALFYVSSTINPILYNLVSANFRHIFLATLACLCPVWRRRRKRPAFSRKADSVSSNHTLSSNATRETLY
# Active calls of the source: *; ? = inconclusive; . = no result given. The list is not random: actives were taken first. Their share in the collection is about 0.63%.
SMILES,HIF act,Platelet DG rel,NTR1 agonist
O=C(CCc1nnc(-c2ccsc2)o1)NCc1ccccc1OC(F)(F)F,0.8,-1.3,0.4
O=C(NC(=S)Nc1cccc(Cl)c1N1CCCCC1)c1cccs1,2.0,1.7,34.6
Cc1ccc(S(=O)(=O)N2CCCCC2)cc1C(=O)N1C(C)CCCC1C (stereo not given),.,.,-1.9
COc1cccc(/C=N/Nc2ccc([N+](=O)[O-])cn2)c1O,49.9*,12.7,9.8
COc1cccc(/C=N/Nc2ccc(C(=O)O)cc2)c1O,-6.8,95.3*,-0.8
CCOc1ccc(N2C(=O)CC(Sc3nc4ccc(OCC)cc4s3)C2=O)cc1 (stereo not given),-0.1,55.8*,0.1
CCC(C(=O)NCc1ccco1)N(C(=O)CNS(=O)(=O)c1ccc(C)cc1)c1ccccc1OC (stereo not given),0.0,0.9,.
Oc1c(C(Nc2cccc(C(F)(F)F)c2)c2cccnc2)ccc2cccnc12 (stereo not given),1.8,-2.7,3.2
CCOC(=O)N1CCN(Cc2nc3c(c(=O)n(C)c(=O)n3C)n2Cc2cccc3ccccc23)CC1,-0.2,73.2*,2.3
COc1ccc(C(=O)/C=C/C(=O)N(CC(=O)NC2CCCCC2)CC2CCCO2)c(O)c1 (stereo not given),15.6*,33.3,23.2
CNC(=O)C(=O)NCC(c1cccs1)S(=O)(=O)c1ccc(F)cc1 (stereo not given),-0.6,-3.0,0.2
Cc1cnc(C)c(N2CCN(Cc3nc(-c4ccccc4)no3)CC2)n1,-0.3,49.6*,2.1
CCOC(=O)/C(C#N)=C1/C=CN(C)C=N1,0.0,-2.1,0.7
Oc1[nH]c2ccc(Br)cc2c1N=NC(=S)N1CCOCC1,161.3*,2.9,4.2
CCOC(=O)c1c(NCC(C)C)c2ccccc2[nH]c1=O,0.0,1.8,-1.3
COc1cc(C(=O)NCc2ccco2)c(Br)c(OC)c1OC,-0.1,-4.4,0.0
CCOC(=O)C(=Cc1cc(=O)c(OC)co1)C(=O)OCC,1.3,19.3,.
Nc1ccc(C(=O)NNC(=O)C2COc3ccccc3O2)cc1[N+](=O)[O-] (stereo not given),1.5,0.2,0.0
COc1cc(C(=O)NCC(=O)OCC(=O)c2cccc3ccccc23)cc(OC)c1OC,-0.2,25.9,0.5
O=C(Nc1ccccc1C(F)(F)F)N1CCCCCC1,0.6,-3.3,0.6
O=C(CNC(=O)C(c1ccccc1)c1ccccc1)N/N=C\c1cccc(O)c1,0.1,4.1,0.2
Cc1ccc(Sc2ccc(NC(=O)CCl)cc2)c(C)c1,-0.1,1.6,11.4
O=C(NCC1CCCO1)c1sc2cc(Cl)ccc2c1Cl (stereo not given),9.9*,-11.6,4.0
CCc1ccc(-c2cn3c(n2)SCC3)cc1,1.8,9.2,-0.8
Fc1ccccc1NC(=S)Nc1ccc(Br)cc1,80.5*,5.6,3.7
SMILES,HIF act,Platelet DG rel,NTR1 agonist
O=C(COc1cccc2cccnc12)Nc1nccs1,-1.0,-2.4,-0.4
O=C(O)COc1ccccc1/C=C1\SC(=S)N(/N=C/c2ccccc2O)C1=O,-0.8,2.8,2.3
CCC1CCc2sc(C(=O)NCC3CCCO3)cc2C1 (stereo not given),.,.,-1.1
CCOc1ccc2[nH]c(C(=O)N/N=C/c3ccc(OC)cc3)cc2c1,0.2,3.6,6.6
COc1ccc(NC(=O)CCNC(C)=O)cc1NS(=O)(=O)c1ccc(F)cc1,-1.0,7.1,-0.7
Cc1nnsc1C(=O)N/N=C/c1ccc2ccccc2c1O,115.5*,-6.3,1.5
CC1CCN(C(=O)Cn2nnc(-c3ccc([N+](=O)[O-])cc3)n2)CC1,0.5,-9.0,1.3
COCCNC(=O)CN(c1ccc(OC)c(OC)c1)S(=O)(=O)c1ccc(C)cc1,0.4,15.4,-1.2
COc1cc2c(cc1OC)-c1cc(Nc3ccccc3)nc(=O)n1CC2,-0.9,130.6*,1.8
COc1ccc(Nc2cc3n(c(=O)n2)CCc2cc(OC)c(OC)cc2-3)c(C)c1,1.1,79.8*,1.9
CC(NC(=O)CN(C)Cc1nc2ccccc2c(=O)[nH]1)c1ccccc1 (stereo not given),-0.2,-1.8,-0.5
COC(=O)c1ccc(C(=O)OC)c(NC(=O)Nc2ccc3c(c2)OCO3)c1,3.1,-0.8,-0.5
O=C(N/N=C(\c1ccccc1)c1cccnc1)c1ccc(O)cc1,-0.6,-13.1,-0.5
CCOC(=O)c1ccc(NC(=O)c2nc[nH]c2C(=O)N[C@@H](CC(C)C)C(=O)OC(C)(C)C)cc1,-0.1,1.7,17.1
Cc1ccc(-c2c(C#N)c(N)nc3c2CCCCC3)cc1,-0.3,-4.4,0.5
Cc1occc1-c1nnc(SCC(=O)N(C)c2ccccc2)o1,.,.,-0.6
CC(=O)c1cccc(NS(=O)(=O)c2ccc(-c3cc(C)no3)s2)c1,44.2*,4.3,1.3
COc1cc(NC(C(=O)Nc2cccc(C(C)=O)c2)c2ccccc2)cc(OC)c1OC (stereo not given),1.1,-4.1,1.2
Nc1ccc(Sc2ccc([N+](=O)[O-])cc2)cc1,0.2,2.8,-1.8
CC(C)C(=O)Nc1ccccc1-c1nc2ccccc2[nH]c1=O,0.4,-1.1,-0.3
CC1=C(C(=O)Nc2ccccc2)C2(CCCCC2)C(C(N)=O)C(=S)N1 (stereo not given),-0.2,0.3,-1.6
Cn1cc(S(=O)(=O)N2CCc3ccccc32)cc1C(=O)Nc1ccc(Cl)cc1,-0.1,61.7*,2.0
CN(c1ccccc1)S(=O)(=O)c1ccc(-c2ccccc2)cc1,0.8,1.2,2.8
c1ccc2c(c1)nc(Nc1ccc(N3CCCCC3)cc1)c1nncn12,1.4,-10.2,17.1
C=Cn1cc[n+](CC(=O)c2cccs2)c1,-0.6,0.2,-0.3
SMILES,HIF act,Platelet DG rel,NTR1 agonist
CC1(c2ccccc2)NC(=O)N(CC(=O)N2CCN(S(=O)(=O)c3ccccc3[N+](=O)[O-])CC2)C1=O (stereo not given),0.0,57.0*,-0.8
COc1ccc(Nc2cc3n(c(=O)n2)CCc2cc(OC)c(OC)cc2-3)cc1,-25.2,61.2*,1.4
O=C(N/N=C/c1ccc(Cl)c([N+](=O)[O-])c1)c1cc(-c2ccc3c4c(cccc24)CC3)n[nH]1,0.7,52.2*,5.0
O=C(CCl)Nc1ccccc1C(=O)Nc1ccc2c(c1)OCO2,0.6,54.7*,2.2
O=C(CN1CCCC1)Nc1ccc(-c2nc3cc(NC(=O)CN4CCCC4)ccc3o2)cc1,12.6*,8.2,2.7
CCOC(=O)C1CCCN(C(=O)C2CCN(S(=O)(=O)c3cccs3)CC2)C1 (stereo not given),0.0,7.5,1.8
COc1cc(O)oc1C=Nc1ccc(C(=O)O)cc1,1.1,70.1*,0.7
COC(=O)C1CCCN1C(=O)COc1ccc(Br)cc1Cl (stereo not given),-0.1,2.1,2.5
Cc1cccnc1NC(=O)c1ccc(S(=O)(=O)N2CC(C)OC(C)C2)cc1 (stereo not given),0.0,-6.9,-1.3
O=[N+]([O-])c1cccc(NC(=S)NCCc2ccccc2)c1,0.5,-0.1,-1.6
O=[N+]([O-])c1ccc(/C=C/c2ccc3cccc([N+](=O)[O-])c3n2)cc1,0.3,2.6,0.5
CCOc1ccc(NC(=O)C2CCCN2C(=O)NC2CCCCC2)cc1 (stereo not given),-0.3,1.5,-1.3
COc1ccc(-c2ccc(SC)nn2)cc1,-4.7,57.3*,-0.1

# Compound activity from PubChem.
